{"source": "PubChem BioAssay AID1159580", "about": "(chemical genetic matrix, 2015)", "test": "chemical genetic growth profiling, strain panel (AID 1159580);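 note: tested at 20 µM; growth read once vehicle control cultures reached saturation at 30 °C; 1 = growth at the plate median or of vehicle wells; lower values mean less growth of the strain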", "settings": "growth OD", "key": {"[1]": {"settings": "S. cerevisiae deletion strains, locus YAL013W, strain DEP1, hits give low values"}, "[2]": {"settings": "S. cerevisiae deletion strains, locus YDR150W, strain NUM1, hits give low values"}, "[3]": {"settings": "S. cerevisiae deletion strains, locus YMR307W, strain GAS1, hits give low values"}, "[4]": {"settings": "S. cerevisiae deletion strains, locus YNL322C, strain KRE1, hits give low values"}, "[5]": {"settings": "S. cerevisiae deletion strains, locus YPL055C, strain LGE1, hits give low values"}, "[6]": {"settings": "S. cerevisiae deletion strains, locus YBR229C, strain ROT2, hits give low values"}, "[7]": {"settings": "S. cerevisiae deletion strains, locus YDL101C, strain DUN1, hits give low values"}, "[8]": {"settings": "S. cerevisiae deletion strains, locus YEL061C, strain CIN8, hits give low values"}, "[9]": {"settings": "S. cerevisiae deletion strains, locus YGR078C, strain PAC10, hits give low values"}, "[10]": {"settings": "S. cerevisiae deletion strains, locus YHR030C, strain SLT2, hits give low values"}, "[11]": {"settings": "S. cerevisiae deletion strains, locus YHR087W, strain rtc3, hits give low values"}, "[12]": {"settings": "S. cerevisiae deletion strains, locus YJL187C, strain SWE1, hits give low values"}, "[13]": {"settings": "S. cerevisiae deletion strains, locus YJR043C, strain POL32, hits give low values"}, "[14]": {"settings": "S. cerevisiae deletion strains, locus YJR075W, strain HOC1, hits give low values"}, "[15]": {"settings": "S. cerevisiae deletion strains, locus YKL190W, strain CNB1, hits give low values"}, "[16]": {"settings": "S. cerevisiae deletion strains, locus YLR039C, strain RIC1, hits give low values"}, "[17]": {"settings": "S. cerevisiae deletion strains, locus YLR058C, strain SHM2 (second series), hits give low values"}, "[18]": {"settings": "S. cerevisiae deletion strains, locus YLR085C, strain ARP6, hits give low values"}, "[19]": {"settings": "S. cerevisiae deletion strains, locus YLR262C, strain YPT6, hits give low values"}, "[20]": {"settings": "S. cerevisiae deletion strains, locus YML094W, strain GIM5, hits give low values"}, "[21]": {"settings": "S. cerevisiae deletion strains, locus YMR219W, strain ESC1, hits give low values"}, "[22]": {"settings": "S. cerevisiae deletion strains, locus YMR263W, strain SAP30, hits give low values"}, "[23]": {"settings": "S. cerevisiae deletion strains, locus YNL128W, strain TEP1, hits give low values"}, "[24]": {"settings": "S. cerevisiae deletion strains, locus YNL153C, strain GIM3, hits give low values"}, "[25]": {"settings": "S. cerevisiae deletion strains, locus YNL298W, strain CLA4 (second series), hits give low values"}, "[26]": {"settings": "S. cerevisiae deletion strains, locus YNR030W, strain Alg12, hits give low values"}, "[27]": {"settings": "S. cerevisiae deletion strains, locus YPL241C, strain CIN2, hits give low values"}, "[28]": {"settings": "S. cerevisiae deletion strains, locus YPR135W, strain CTF4, hits give low values"}, "[29]": {"settings": "S. cerevisiae strains, strain wild type, hits give low values"}}, "note": "Out of some 5,500 compounds screened, about 2,000 (36%) were called active. Not shown: some 18% with an inconclusive outcome. This is one part of the list. Values without a mark were called inactive. Cut-off read from the data, not from the text of the source: active = normalized growth mostly below about 0.91 (no sharp cut-off); inconclusive = no clear call, values can overlap the other calls; inactive = mostly above about 0.92."}
{"smiles": "Cc1nc2c([nH]1)c(=O)n(C)c(=O)n2Cc1ccco1", "values": [{"measurement": "normalized growth", "setting": "[1]", "result": 1.04}, {"measurement": "normalized growth", "setting": "S. cerevisiae deletion strains, locus YAL040C, strain CLN3, hits give low values", "result": 1}, {"measurement": "normalized growth", "setting": "S. cerevisiae deletion strains, locus YCL061C, strain MRC1 (second series), hits give low values", "result": 1.01}, {"measurement": "normalized growth", "setting": "[2]", "result": 1}, {"measurement": "normalized growth", "setting": "S. cerevisiae deletion strains, locus YDR363W, strain ESC2, hits give low values", "result": 1.03}, {"measurement": "normalized growth", "setting": "S. cerevisiae deletion strains, locus YER002W, strain NOP16, hits give low values", "result": 0.998}, {"measurement": "normalized growth", "setting": "[3]", "result": 1.02}, {"measurement": "normalized growth", "setting": "S. cerevisiae deletion strains, locus YNL175C, strain NOP13, hits give low values", "result": 1.01}, {"measurement": "normalized growth", "setting": "S. cerevisiae deletion strains, locus YNL197C, strain WHI3, hits give low values", "result": 1.01}, {"measurement": "normalized growth", "setting": "S. cerevisiae deletion strains, locus YNL224C, strain SQS1, hits give low values", "result": 0.995}, {"measurement": "normalized growth", "setting": "[4]", "result": 1.02}, {"measurement": "normalized growth", "setting": "S. cerevisiae deletion strains, locus YOR083W, strain WHI5 (second series), hits give low values", "result": 1.05}, {"measurement": "normalized growth", "setting": "[5]", "result": 1.01}]}
{"smiles": "O=C1c2cccc3cc([N+](=O)[O-])cc(c23)C(=O)N1CCO", "values": [{"measurement": "normalized growth", "setting": "[1]", "result": 0.992}, {"measurement": "normalized growth", "setting": "[6]", "result": 1.02}, {"measurement": "normalized growth", "setting": "[7]", "result": 0.974}, {"measurement": "normalized growth", "setting": "[2]", "result": 0.995}, {"measurement": "normalized growth", "setting": "[8]", "result": 1.01}, {"measurement": "normalized growth", "setting": "[9]", "result": 0.988}, {"measurement": "normalized growth", "setting": "[10]", "result": 1.04}, {"measurement": "normalized growth", "setting": "[11]", "result": 1.02}, {"measurement": "normalized growth", "setting": "[12]", "result": 0.984}, {"measurement": "normalized growth", "setting": "[13]", "result": 0.995}, {"measurement": "normalized growth", "setting": "[14]", "result": 1.02}, {"measurement": "normalized growth", "setting": "[15]", "result": 1.02}, {"measurement": "normalized growth", "setting": "[16]", "result": 1.03}, {"measurement": "normalized growth", "setting": "[17]", "result": 1.01}, {"measurement": "normalized growth", "setting": "[18]", "result": 0.908}, {"measurement": "normalized growth", "setting": "[19]", "result": 1.05}, {"measurement": "normalized growth", "setting": "[20]", "result": 0.976}, {"measurement": "normalized growth", "setting": "[21]", "result": 1.01}, {"measurement": "normalized growth", "setting": "[22]", "result": 0.984}, {"measurement": "normalized growth", "setting": "[23]", "result": 1}, {"measurement": "normalized growth", "setting": "[24]", "result": 1.02}, {"measurement": "normalized growth", "setting": "[25]", "result": 0.975}, {"measurement": "normalized growth", "setting": "[4]", "result": 1.01}, {"measurement": "normalized growth", "setting": "[26]", "result": 0.985}, {"measurement": "normalized growth", "setting": "[5]", "result": 0.991}, {"measurement": "normalized growth", "setting": "[27]", "result": 1.01}, {"measurement": "normalized growth", "setting": "[28]", "result": 0.89}, {"measurement": "normalized growth", "setting": "[29]", "result": 1.01}]}
{"smiles": "O=C1c2cccc3c([N+](=O)[O-])ccc(c23)C(=O)N1Cc1ccco1", "values": [{"measurement": "normalized growth", "setting": "[1]", "result": "0.81 (active)"}, {"measurement": "normalized growth", "setting": "[6]", "result": 0.94}, {"measurement": "normalized growth", "setting": "S. cerevisiae deletion strains, locus YCL061C, strain MRC1, hits give low values", "result": "0.896 (active)"}, {"measurement": "normalized growth", "setting": "[7]", "result": "0.873 (active)"}, {"measurement": "normalized growth", "setting": "[2]", "result": "0.763 (active)"}, {"measurement": "normalized growth", "setting": "[8]", "result": "0.909 (active)"}, {"measurement": "normalized growth", "setting": "[9]", "result": "0.879 (active)"}, {"measurement": "normalized growth", "setting": "[10]", "result": "0.321 (active)"}, {"measurement": "normalized growth", "setting": "[11]", "result": 0.974}, {"measurement": "normalized growth", "setting": "[12]", "result": 0.995}, {"measurement": "normalized growth", "setting": "[13]", "result": "0.791 (active)"}, {"measurement": "normalized growth", "setting": "[14]", "result": 0.97}, {"measurement": "normalized growth", "setting": "[15]", "result": 0.934}, {"measurement": "normalized growth", "setting": "[16]", "result": 0.852}, {"measurement": "normalized growth", "setting": "[17]", "result": 0.972}, {"measurement": "normalized growth", "setting": "[18]", "result": "0.341 (active)"}, {"measurement": "normalized growth", "setting": "[19]", "result": 0.815}, {"measurement": "normalized growth", "setting": "[20]", "result": "0.797 (active)"}, {"measurement": "normalized growth", "setting": "[21]", "result": 0.98}, {"measurement": "normalized growth", "setting": "[22]", "result": "0.796 (active)"}, {"measurement": "normalized growth", "setting": "[3]", "result": 0.739}, {"measurement": "normalized growth", "setting": "[23]", "result": 0.958}, {"measurement": "normalized growth", "setting": "[24]", "result": "0.899 (active)"}, {"measurement": "normalized growth", "setting": "[25]", "result": "0.753 (active)"}, {"measurement": "normalized growth", "setting": "[4]", "result": 0.997}, {"measurement": "normalized growth", "setting": "[26]", "result": "0.559 (active)"}, {"measurement": "normalized growth", "setting": "[5]", "result": "0.628 (active)"}, {"measurement": "normalized growth", "setting": "[27]", "result": "0.634 (active)"}, {"measurement": "normalized growth", "setting": "[28]", "result": "0.382 (active)"}, {"measurement": "normalized growth", "setting": "[29]", "result": 0.935}]}
